Rows were chosen to be rich in hits. Some 17% of all compounds tested hit in one or more screens of this group.
DT40 TDP1 no CPT: qHTS for Inhibitors of human tyrosyl-DNA phosphodiesterase 1 (TDP1): qHTS in cells in absence of CPT | 420,000 tested, 15% active | Potency, µM (titrated, usually from 46.2 µM), for the others: at the highest dose activity change, negative = growth inhibition, actives largely listed as inhibitors | DT40 Tdp1-/- hTDP1 cells, no CPT, ATP luminescence, 48 h; further: on the % scale 0 is the no-effect control and ±100 the full control effect; nearly all actives have a fitted effect of over 55% in size
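Chicken DT40 Tdp1-/- cells complemented with human TDP1, screened without camptothecin (DMSO vehicle only), 400 cells/well. Compounds pin-transferred, cells incubated at 37 °C for at least 48 hr. Growth read as ATP-dependent luminescence (CellTiter-Glo, 30 min at RT).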
ATXN2 expr inh: reduces ATXN2 reporter expression in HEK-293 cells; HEK-293 ATXN2-luciferase reporter, luminescence, 24 h; Potency, µM (highest dose often 57 µM), inactives show at the highest dose activity change, negative = inhibition, hits mostly inhibitors; AID 1745845; 360,000 tested, 0.72% active; further: on the % scale 0 is the no-effect control and ±100 the full control effect; nearly all actives have a fitted effect of over 55% in size
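qHTS (up to 57 uM final) was run with 24 h compound exposure of reporter cells at 37 °C. Each well was multiplexed: SteadyGlo luminescence measured ATXN2-luciferase expression after a fluorogenic Gly-Phe-AFC viability readout (25 uM final).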
DT40 TDP1 CPT: DT40-hTDP1 cell growth loss with CPT | chicken DT40 Tdp1-/-;hTDP1 cells + 20 nM CPT, ATP luminescence, 48 h | Potency, µM (highest dose often 46.2 µM), inactives show top-dose activity change, negative = growth inhibition, actives largely listed as inhibitors | 420,000 tested, 12% active; further: on the % scale 0 is the no-effect control and ±100 the full control effect; nearly all actives have a fitted effect of over 55% in size
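Chicken DT40 Tdp1-/- cells complemented with human TDP1, 400 cells/well, exposed to compounds plus 20 nM camptothecin for at least 48 h at 37 C; viability read as ATP content by CellTiter-Glo luminescence.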
HepG2 tox: counter-screen for TGF-b inhibitors: cytotoxicity in HepG2 cells. AID 588856. Potency, µM (highest dose often 46.1 µM), for inactives: top-dose activity change, negative = cytotoxicity, actives largely listed as cytotoxic. HepG2 CAGA-GFP viability, ATP luminescence, 18 h. 410,000 tested, 0.76% active
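HepG2 CAGA-GFP cells (1000/well, DMEM with 1% FBS) received compound, then TGF-beta at 500 pg/mL final, and were incubated 18 hours at 37 degrees C. Viability was read by CellTiter-Glo luminescence. Media-only wells were set as complete cell-killing and DMSO as no toxicity.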
TGFb SMAD3 inh: inhibitors of TGF-b signaling. HepG2 CAGA-GFP TGF-b/SMAD3 reporter, GFP fluorescence, 18 h; TGF-beta stimulated, 500 pg/mL final. Potency, µM (series often up to 46.1 µM), for the others: at the top dose activity, negative = inhibition, actives largely listed as inhibitors. 410,000 tested, 1.2% active. AID 588855; further: on the % scale 0 is the no-effect control and ±100 the full control effect; nearly all actives have a fitted effect of over 65% in size
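First, reporter cells (HEPG2 CAGA-GFP) rested 2 h at 37 degrees C. Next, compounds were pinned in and TGF-beta added to 500 pg/mL final. After 18 h, GFP was imaged per cell and summed per well.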
ATXN viability: viability counter-screen for ATXN expression inhibitors. S2 cells (HEK-293 line with an ATXN2-luciferase reporter) viability, CellTiter-Fluor protease fluorescence, 24 h. Potency, µM (series often up to 56.7 µM), actives largely listed as cytotoxic. 400,000 tested, 0.49% active. AID 651635; further: nearly all actives have a fitted effect of over 40% in size
An asterisk follows results filed as active; i = inactive; ? = inconclusive; . = not tested or not shown; [ ] = remark or other dose. The call rests on the fitted dose curve; in most records, active means well fitted curve in the direction sought with a large enough effect; inconclusive means small, poorly fitted or top-dose-only effect, or another doubt; inactive means no such curve, though single readings can be large; an effect the other way counts as inactive or inconclusive. Potency means the concentration at half of the fitted maximal effect.

SMILES	DT40 TDP1 no CPT	ATXN2 expr inh	DT40 TDP1 CPT	HepG2 tox	TGFb SMAD3 inh	ATXN viability
CCN(CC(=O)NC1CCS(=O)(=O)C1)C(=O)/C=C/c1cccs1 (stereo not drawn)	2.2%	.	2.7%	0.0%	0.4%	i
COc1ccc(-c2ccc(CN3C(C)C(=O)N(Cc4cn(CCC5OCCCO5)nn4)CCS3(=O)=O)cc2)cc1 (stereo not drawn)	18.4µM*	6.3%	16.4µM*	-18.9%	21.5%	?
CCOc1cc(NC(=O)c2ccccn2)c(OCC)cc1NC(=O)CC(C)C	8.2µM*	-6.1%	13µM*	-3.2%	?	i
Cc1ccc(S(=O)(=O)N2CCN(C(=O)c3cc(=O)c4ccccc4o3)CC2)cc1	?	-7.5%	?	-16.3%	0.2%	i
O=C(Cn1cnc2ccccc21)N/N=C/C(Br)=C/c1ccccc1	23.1µM*	?	6.51µM*	-58.1%	?	?
CC(=O)Nc1sc2c(c1C#N)CCC2	-5.6%	-5.4%[11.3 µM]	-1.0%	-0.7%	1.3%	i
Cc1c(F)cccc1NS(=O)(=O)c1ccc2c(c1)c(=O)n(C)c(=O)n2C	14.6µM*	-3.3%	?	-31.6%	-11.9%	i
CC(=O)Nc1ccc(S(=O)(=O)N2CCN(c3cc(C)ccc3C)CC2)cc1	?	-28.5%	16.4µM*	-12.6%	?	i
C[C@@H](NC(=O)c1nc[nH]c1C(=O)NCCCCCNC(=O)OC(C)(C)C)c1ccccc1	?	-0.3%	25.9µM*	-34.1%	?	?
CC1CCN(C(=O)C2CCN(S(=O)(=O)c3cccnc3)CC2)CC1	-6.2%	3.6%	-6.1%	-19.3%	-7.8%	i
O=[N+]([O-])c1ccc(O/N=[N+](\[O-])N2CCCC2)c([N+](=O)[O-])c1	.	.	.	-81.9%	?	.
COC(=O)c1ccccc1NC(=O)Cn1ncc2c(C)n(Cc3ccc(F)cc3)c(C)c2c1=O	?	.	20.6µM*	-35.6%	?	.
C#CCN(C[C@@H]1[C@@H](OC(=O)NCc2ccccc2)[C@@H](OC(=O)NCc2ccccc2)CN(C(=O)OC(C)C)N1C(=O)OC(C)C)S(=O)(=O)c1ccc(C)cc1	11.6µM*	1.5%	20.6µM*	2.1%	?	i
CCc1cc(=O)oc2c3c(cc(OCC(=O)NCCN4CCOCC4)c12)OC(C)(C)CC3	?	-10.1%	-8.6%	-16.8%	6.6%	i
O=C(NCCc1ccccc1)c1cnc2sc(N3CCCCCC3)nn2c1=O	13µM*	.	?	-13.6%	0.0%	.
COc1ccc(N(Cc2ccccc2)S(=O)(=O)c2cc(C(=O)O)ccc2Cl)cc1	-1.6%	6.4%	8.6%	-3.4%	23.1%	i
Cc1cc(-c2n[nH]c(=S)n2/N=C/C(Cl)=C/c2ccccc2)n[nH]1	13µM*	35.9%	14.6µM*	-20.3%	?	i
COc1ccc(Cl)cc1C(=O)Nc1ccc(NC(C)=O)cc1	0.6%	-2.8%	1.5%	10.1%	?	i
O=C(NCCC(F)(F)F)c1cccc2c(-c3ccc(F)c(F)c3)coc12	?	4.0%	?	-17.9%	?	i
O=C(O)[C@H]1CCCN1	-17.5%	.	12.0%	.	.	.
Cc1ccc(S(=O)(=O)N2CCCOC2CNC(=O)C(=O)NCc2ccccc2C)cc1 (stereo not drawn)	-9.0%	-5.2%	2.3%	-3.0%	1.1%	i
CC(C)(O)C#Cc1ccc(N2C(c3ccsc3)=Cc3ccc(F)cc3C2c2c[nH]c3ccccc23)cc1 (stereo not drawn)	18.4µM*	-6.7%	?	.	.	?
Cc1ccc(N2C(=N)/C(=C3/Nc4ccccc4S3)C(c3ccccc3)C2=O)cc1 (stereo not drawn)	4.61µM*	24.5%	?	-1.9%	-0.1%	i
COc1ccc2cnn(-c3ccc(OC(F)(F)Cl)cc3)c(=O)c2c1OC	2.5%	15.5%	13.0%	-14.5%	-27.4%	i
CCc1ccc(OCC(=O)Nc2ccc(N3CCN(S(C)(=O)=O)CC3)cc2)cc1	-3.9%	-7.1%	-9.6%	-10.6%	7.0%	i
SMILES	DT40 TDP1 no CPT	ATXN2 expr inh	DT40 TDP1 CPT	HepG2 tox	TGFb SMAD3 inh	ATXN viability
Cc1cc(NC(=O)CSc2nnc(-c3ccncc3)n2C)n(-c2ccccc2)n1	-2.8%	11.5%	12.1%	3.3%	3.0%	i
CCOc1cccc(C2NC(=S)NC(C)=C2C(=O)Nc2ccccc2)c1 (stereo not drawn)	23.1µM*	-5.1%	?	-24.1%	?	i
COc1cccc(C2c3[nH]c4ccccc4c3C[C@H]3C(=O)N(c4ccccc4C(=O)N4CCCC4C(=O)O)C(=O)N23)c1 (stereo partly drawn)	-3.7%	6.4%	2.7%	-4.8%	-6.2%	i
COc1ccc(N2CCN(C(=O)CN3C(=O)NC(C)(C4CC4)C3=O)CC2)cc1 (stereo not drawn)	-19.8%	.	3.7%	-7.2%	2.8%	i
O=C(Nc1cc(C2CC2)nn1-c1ccccc1)c1ccc(F)cc1	-18.4%	-9.1%	2.7%	-2.8%	-1.5%	?
COC(=O)c1c(N)n(-c2ccc(NC(C)=O)cc2)c2nc3ccccc3nc12	20.6µM*	-16.7%	23.1µM*	7.0%	3.3%	i
CC(OC(=O)c1ccccc1OCC(=O)Nc1ccc(Br)cc1)C(=O)NC1CCCC1 (stereo not drawn)	10µM*	.	8.91µM*	.	.	.
CCOC(=O)c1cccc(NC(=O)c2ccc3c(Cl)c4c(nc3c2)CCC4)c1	29.1µM*	34.7%	?	-0.5%	?	i
CC(NC(=O)Nc1ccc(Cl)c(Cl)c1)C(c1ccccc1)N1CCOCC1 (stereo not drawn)	?	?	25.9µM*	-51.4%	?	?
CSc1ccc(CN2CCC(CO)(Cc3ccc(Cl)cc3)CC2)cc1	18.4µM*	?	?	-156.3%	22.4µM*	?
O=C(O)C1=C[C@H](c2ccc(C(F)(F)F)cc2)C[C@H](OCc2ccc(CO)cc2)O1	-7.0%	6.2%	-7.6%	-3.0%	1.6%	i
Cc1nn(C)c2c1c(C(F)(F)F)cc(=O)n2CC(=O)Nc1ccc(F)cc1F	-14.7%	5.0%	?	-5.2%	-2.1%	i
CCOc1cc(CN2CCCC(N3CCN(c4ccc(F)cc4)CC3)C2)ccc1OC (stereo not drawn)	?	-28.0%	16.4µM*	-14.6%	11.0%	i
Cc1ccc(SCC(=O)Nc2c(Br)cnn2C)cc1	?	-14.8%	?	-2.8%	2.8%	i
C[C@@H](NC(=O)c1nc[nH]c1C(=O)NCC(=O)OC(C)(C)C)c1ccccc1	-27.3%	5.7%	-20.9%	0.1%	-3.9%	i
